# Assay results: PubChem BioAssay
# The source made the active and inactive calls.
# How the values were obtained:
# [1] = adipocyte viability effects, profiling panel, cell-based, 3T3-L1 adipocytes, calcein-AM fluorescence, 48 h, basal (AID 1163); settings: 3T3-L1 adipocytes viability, higher = more signal
# [2] = HepG2 cell viability effects, profiling panel, calcein-AM fluorescence, 48 h, basal (AID 1164); settings: higher = more signal
# [3] = MM1S cell viability effects, profiling panel, calcein-AM fluorescence, 48 h, basal (AID 1165); settings: higher = more signal;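 also: viability of MM1S multiple myeloma cells under basal unstimulated conditions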
# [4] = basal RPMI8226 viability, no added stimulus, profiling panel, cell-based, calcein-AM fluorescence, 48 h, PK04 Diversity Set (AID 1166); settings: RPMI8226 myeloma viability, higher = more signal;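 also: cells grown under basal conditions without added stimulus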
# [5] = basal HepG2 mitochondrial membrane potential changes, profiling panel, cell-based, JC-1 fluorescence, 24 h, 100 nL compound (AID 1167); settings: higher = more signal
# [6] = basal 3T3-L1 adipocyte mitochondrial potential changes, profiling panel, cell-based, JC-1 fluorescence, 3T3-L1 adipocytes, 24 h, 100 nL compound (AID 1168); settings: JC-1 mitochondrial fluorescence, higher = more signal, called active from +8 up or from −8 down
# [7] = basal RPMI8226 mitochondrial membrane potential changes, profiling panel, cell-based, JC-1 fluorescence, 24 h, 100 nL compound (AID 1169); settings: RPMI8226 myeloma, JC-1 mitochondrial potential fluorescence, higher = more signal
# [8] = basal MM1S mitochondrial membrane potential changes, profiling panel, cell-based, JC-1 fluorescence, 24 h, 100 nL compound (AID 1170); settings: higher = more signal
# [9] = A549 lung cancer cell viability effects, profiling panel, resazurin fluorescence, 24 h, PK04 Diversity Set (AID 1171); settings: higher = more signal, called active from +8 up or from −8 down
# [10] = HepG2 liver cancer cell viability effects, profiling panel, resazurin fluorescence, 24 h, PK04 Diversity Set (AID 1172); settings: higher = more signal
# [11] = basal S. cerevisiae growth modulation, no modifier, primary screen, OD600, strain BY4716, 24 h, basal condition (AID 1173); settings: OD600, 24 h, higher = more signal, called active from +8 up or from −8 down
# [12] = MM1S myeloma cell viability, profiling panel, resazurin fluorescence, basal, 24 h, PK04 Diversity Set (AID 1174); settings: higher = more signal, called active from +8 up or from −8 down;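 also: MM1S multiple myeloma cell line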
# [13] = molecular target: Dihydroorotate dehydrogenase (quinone), mitochondrial (Plasmodium falciparum (isolate 3D7)) (UniProt Q08210); experiment: PfDHODH enzyme inhibitors, primary screen, biochemical, C-terminal His tag, absorbance 600 nm (AID 1175); settings: DCIP absorbance 600 nm, higher = more signal, called active from +8 up or from −8 down;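 also: recombinant parasite enzyme with a five histidine tag at its C terminus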
# [14] = S. cerevisiae RM11-1a growth modifiers, primary screen, strain RM11-1a, OD600, basal, 24 h (AID 1177); settings: OD600, 24 h, higher = more signal, called active from +8 up or from −8 down;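 also: cultures grown under basal conditions with no added stressor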
# [15] = E. coli acrAB mutant growth effects, primary screen, E. coli filamentation inducers, strain DRC39, OD650, 24 h (AID 1178); settings: higher = more signal, called active from +8 up or from −8 down;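 also: growth measured as culture turbidity by optical density at 650 nm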
# [16] = E. coli acrAB mutant growth effects, primary screen, E. coli filamentation inducers, strain DRC39, OD650, 48 h (AID 1179);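 also: screen aims at cell division blockers that make cells filament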; settings: E. coli DRC39 delta-acrAB growth, higher = more signal, called active from +8 up or from −8 down
# [17] = RPMI8226 myeloma cell viability, profiling panel, resazurin fluorescence, basal, 24 h, PK04 Diversity Set (AID 1180); settings: higher = more signal;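 also: RPMI8826 multiple myeloma cell line at 5000 cells per well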
# [18] = molecular target: E3 ubiquitin-protein ligase XIAP (Homo sapiens) (UniProt P98170); experiment: XIAP binders, primary screen, biophysical, small-molecule microarray, fluorescence 635 nm (AID 1181); settings: small-molecule microarray binding, higher = more signal;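 also: score merges 667 nm emission and signal to noise over triplicate slides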
# [19] = tested on: XIP peptide (Xip251-270) binding; experiment: small-molecule binders of XIP peptide, primary screen, biochemical, small-molecule microarray, fluorescence 635/667 nm, 0.1 µg/mL protein (AID 1182); settings: fluorescent protein binding, 635 nm, higher = more signal, called active from +8 up or from −8 down
# XIP peptide (Xip251-270) = experiment: small-molecule binders of XIP peptide, primary screen, biochemical, small-molecule microarray, fluorescence 635/667 nm, 0.5 µg/mL protein (AID 1183); settings: small-molecule microarray binding, fluorescence 635 nm; higher = more signal
# Sequence of E3 ubiquitin-protein ligase XIAP (Homo sapiens) (P98170 whole entry, looked up): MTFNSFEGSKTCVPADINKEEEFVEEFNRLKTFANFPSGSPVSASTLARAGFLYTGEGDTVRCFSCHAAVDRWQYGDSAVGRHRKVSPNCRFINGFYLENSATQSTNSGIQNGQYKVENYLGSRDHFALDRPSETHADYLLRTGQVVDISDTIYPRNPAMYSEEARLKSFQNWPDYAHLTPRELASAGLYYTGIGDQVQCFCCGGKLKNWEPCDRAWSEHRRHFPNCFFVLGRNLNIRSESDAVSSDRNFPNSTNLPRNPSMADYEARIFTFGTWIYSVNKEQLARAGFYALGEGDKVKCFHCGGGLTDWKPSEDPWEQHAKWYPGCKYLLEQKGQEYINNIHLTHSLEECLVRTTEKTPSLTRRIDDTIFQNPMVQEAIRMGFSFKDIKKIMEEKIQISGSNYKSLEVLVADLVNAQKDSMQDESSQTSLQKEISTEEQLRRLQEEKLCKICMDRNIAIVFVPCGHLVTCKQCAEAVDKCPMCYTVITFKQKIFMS
# Sequence of Dihydroorotate dehydrogenase (quinone), mitochondrial (Plasmodium falciparum (isolate 3D7)) (Q08210 whole entry, looked up): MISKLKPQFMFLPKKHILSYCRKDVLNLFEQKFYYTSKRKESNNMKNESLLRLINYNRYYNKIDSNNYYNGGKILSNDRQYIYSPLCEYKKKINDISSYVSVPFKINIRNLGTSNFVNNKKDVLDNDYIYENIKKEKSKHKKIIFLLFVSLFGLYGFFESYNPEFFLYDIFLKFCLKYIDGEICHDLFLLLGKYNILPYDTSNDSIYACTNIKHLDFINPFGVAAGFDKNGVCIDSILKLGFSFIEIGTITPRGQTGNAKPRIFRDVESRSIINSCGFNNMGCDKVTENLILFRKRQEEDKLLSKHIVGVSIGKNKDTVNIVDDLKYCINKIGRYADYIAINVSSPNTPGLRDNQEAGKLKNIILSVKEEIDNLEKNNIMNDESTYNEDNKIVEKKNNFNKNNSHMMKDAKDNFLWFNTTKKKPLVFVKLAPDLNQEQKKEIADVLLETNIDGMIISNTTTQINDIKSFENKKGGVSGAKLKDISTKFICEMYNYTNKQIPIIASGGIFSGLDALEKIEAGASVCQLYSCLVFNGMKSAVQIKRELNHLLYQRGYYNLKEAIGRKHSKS
structure (smiles),measurement,setting,value
C[N+](C)(C)CCCCNC(=O)[C@@H]1C[C@@H]2C(=O)NCC(=O)N2[C@@H]1c1cccc(OCCO)c1,z-score,[1],-0.0369
same,z-score,[2],0.653
same,z-score,[3],0.499
same,z-score,[4],0.089
same,z-score,[5],1.04
same,z-score,[6],0.294 (inactive)
same,z-score,[7],-0.361
same,z-score,[8],-0.552
same,z-score,[9],-0.105 (inactive)
same,z-score,[10],0.165
same,z-score,[11],-0.0902 (inactive)
same,z-score,[12],1.38 (inactive)
same,composite z-score,[13],-27.8 (active)
same,z-score,[14],-1.21 (inactive)
same,z-score,[15],1.87 (inactive)
same,z-score,[16],1.77 (inactive)
same,z-score,[17],0.356
same,composite z-score,[18],0.602
same,composite z-score,[19],0.71 (inactive)
same,composite z-score,XIP peptide (Xip251-270),0.865
CC(C)(C)OC(=O)CC[C@@]1(C(=O)NCc2ccccc2)N=C(c2ccc(OCCCO)cc2)O[C@@H]1c1ccccc1CN=[N+]=[N-],z-score,[1],2.98
same,z-score,[2],-0.399
same,z-score,[3],0.507
same,z-score,[4],-1.04
same,z-score,[5],2.13
same,z-score,[6],0.179 (inactive)
same,z-score,[7],-1.12
same,z-score,[8],0.236
same,z-score,[9],0.392 (inactive)
same,z-score,[10],-0.169
same,z-score,[11],-0.986 (inactive)
same,z-score,[12],0.725 (inactive)
same,composite z-score,[13],-0.182 (inactive)
same,z-score,[14],-0.496 (inactive)
same,z-score,[15],2.1 (inactive)
same,z-score,[16],0.824 (inactive)
same,z-score,[17],0.394
same,composite z-score,[18],-0.227
same,composite z-score,[19],1.42 (inactive)
same,composite z-score,XIP peptide (Xip251-270),0.733
COC(=O)c1c2oc(c1C(=O)OC)C(=O)N[C@@H](C(C)C)Cn1nncc1C1(CCCCC1)NC(=O)N[C@H](CO)CC2,z-score,[1],-0.5
same,z-score,[2],0.619
same,z-score,[3],0.276
same,z-score,[4],-0.161
same,z-score,[5],1.58
same,z-score,[6],0.994 (inactive)
same,z-score,[7],0.144
same,z-score,[8],1.08
same,z-score,[9],2.11 (inactive)
same,z-score,[10],2.17
same,z-score,[11],-3.46 (inactive)
same,z-score,[12],1.4 (inactive)
same,composite z-score,[13],0.62 (inactive)
same,z-score,[14],-0.989 (inactive)
same,z-score,[15],2.61 (inactive)
same,z-score,[16],2.18 (inactive)
same,z-score,[17],0.928
same,composite z-score,[18],0.0623
same,composite z-score,[19],-0.503 (inactive)
same,composite z-score,XIP peptide (Xip251-270),-0.985
CC(C)[Si](C#C[Si](C(C)C)(C(C)C)C(C)C)(O[C@H](C)c1cn([C@H](C)c2ccccc2)nn1)C(C)C,z-score,[1],0.517
same,z-score,[2],0.417
same,z-score,[3],-0.908
same,z-score,[4],1.5
same,z-score,[5],2.71
same,z-score,[6],1.94 (inactive)
same,z-score,[7],-0.87
same,z-score,[8],0.265
same,z-score,[9],3.13 (inactive)
same,z-score,[10],1.3
same,z-score,[11],-0.0779 (inactive)
same,z-score,[12],2.34 (inactive)
same,composite z-score,[13],-0.32 (inactive)
same,z-score,[14],-1.88 (inactive)
same,z-score,[15],2.06 (inactive)
same,z-score,[16],0.944 (inactive)
same,z-score,[17],2.41
same,composite z-score,[18],-0.0559
same,composite z-score,[19],-0.608 (inactive)
same,composite z-score,XIP peptide (Xip251-270),0.193
Cc1ccc(S[C@]2(C(=O)NCCN3CCOCC3)CC(=O)N(Cc3cc(C(F)(F)F)cc(C(F)(F)F)c3)[C@@H]2c2ccc(CO)cc2)cc1,z-score,[1],0.947
same,z-score,[2],-0.0671
same,z-score,[3],1.15
same,z-score,[4],0.603
same,z-score,[5],1.18
same,z-score,[6],0.784 (inactive)
same,z-score,[7],-0.0854
same,z-score,[8],0.685
same,z-score,[9],3.33 (inactive)
same,z-score,[10],1.08
same,z-score,[11],-1.76 (inactive)
same,z-score,[12],0.828 (inactive)
same,composite z-score,[13],-0.911 (inactive)
same,z-score,[14],-2.54 (inactive)
same,z-score,[15],1.01 (inactive)
same,z-score,[16],1.45 (inactive)
same,z-score,[17],0.672
same,composite z-score,[18],0.0808
same,composite z-score,[19],-0.316 (inactive)
same,composite z-score,XIP peptide (Xip251-270),0.0326
C=C(/C(=C/C[C@H](OC(C)=O)c1cccc(OCCO)c1)c1cc(C(=O)OC)ccc1OC)C(C)C,z-score,[1],0.911
same,z-score,[2],0.454
same,z-score,[3],-0.181
same,z-score,[4],0.587
same,z-score,[5],1.66
same,z-score,[6],1.91 (inactive)
same,z-score,[7],0.00485
same,z-score,[8],0.343
same,z-score,[9],3.57 (inactive)
same,z-score,[10],1.97
same,z-score,[11],-1.63 (inactive)
same,z-score,[12],1.92 (inactive)
same,composite z-score,[13],-0.569 (inactive)
same,z-score,[14],-1.29 (inactive)
same,z-score,[15],2.48 (inactive)
same,z-score,[16],1.67 (inactive)
same,z-score,[17],1.87
same,composite z-score,[18],0.0479
same,composite z-score,[19],-0.139 (inactive)
same,composite z-score,XIP peptide (Xip251-270),-0.595
C=C(C(=O)CC[C@@H](OC(C)=O)c1ccccc1OCCO)C(C)C,z-score,[1],-0.161
same,z-score,[2],-0.9
same,z-score,[3],-0.951
same,z-score,[4],0.0365
same,z-score,[5],-0.75
same,z-score,[6],0.544 (inactive)
same,z-score,[7],-0.0109
same,z-score,[8],0.0542
same,z-score,[9],0.788 (inactive)
same,z-score,[10],0.166
same,z-score,[11],-13 (active)
same,z-score,[12],0.932 (inactive)
same,composite z-score,[13],-3.59 (inactive)
same,z-score,[14],0.0933 (inactive)
same,z-score,[15],1.33 (inactive)
same,z-score,[16],0.928 (inactive)
same,z-score,[17],1.57
same,composite z-score,[18],-0.0163
same,composite z-score,[19],0.888 (inactive)
same,composite z-score,XIP peptide (Xip251-270),0.565
CO[C@H]1O[C@H](CO)[C@@H](OC(=O)Nc2ccccc2)[C@H](OC(=O)Nc2ccccc2-c2ccccc2)[C@H]1OC(=O)Nc1ccccc1-c1ccccc1,z-score,[1],1.59
same,z-score,[2],-4.94
same,z-score,[3],-3.51
same,z-score,[4],-4.34
same,z-score,[5],-1.05
same,z-score,[6],3.65 (inactive)
same,z-score,[7],-1.17
same,z-score,[8],-1.64
same,z-score,[9],-6.11 (inactive)
same,z-score,[10],-4.93
same,z-score,[11],-2.12 (inactive)
same,z-score,[12],-6.52 (inactive)
same,composite z-score,[13],-0.551 (inactive)
same,z-score,[14],0.145 (inactive)
same,z-score,[15],0.218 (inactive)
same,z-score,[16],-0.414 (inactive)
same,z-score,[17],-5.34
same,composite z-score,[18],0.113
same,composite z-score,[19],1.32 (inactive)
same,composite z-score,XIP peptide (Xip251-270),0.896
COC(=O)C1=CC(c2ccc(CO)cc2)=CC(c2cccs2)N(C)C=C1C(=O)OC (stereo not given),z-score,[1],2.32
same,z-score,[2],-0.0015
same,z-score,[3],-0.517
same,z-score,[4],-0.257
same,z-score,[5],0.636
same,z-score,[6],0.375 (inactive)
same,z-score,[7],-0.327
same,z-score,[8],0.12
same,z-score,[9],0.446 (inactive)
same,z-score,[10],-0.419
same,z-score,[11],-2.16 (inactive)
same,z-score,[12],0.173 (inactive)
same,composite z-score,[13],-1.75 (inactive)
same,z-score,[14],-0.688 (inactive)
same,z-score,[15],1.05 (inactive)
same,z-score,[16],0.542 (inactive)
same,z-score,[17],1.05
same,composite z-score,[18],0.0049
same,composite z-score,[19],1.84 (inactive)
same,composite z-score,XIP peptide (Xip251-270),0.302
